Reference: PubChem BioAssay
For part of these data: Entries with a potency or affinity are not part of this list. Active and inactive are the calls of the source.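 How the source made its calls, unless noted: active means fitted half-maximal concentration within the tested range, moderate curve steepness, significant signal drop, and little compound fluorescence or bead-linkage interference; inactive means the rest.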

How the values were obtained:
[1] = target: Cell division control protein 42 homolog (Homo sapiens) (UniProt P60953); test: inhibition of fluorescent GTP binding to constitutively active Cdc42 – biochemical, multiplex bead flow cytometry, Bodipy-FL-GTP, dose response (AID 1333;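 active means fitted half-maximal concentration within the tested dose range, moderate curve steepness, a statistically real signal drop, and little compound fluorescence or tag-binding interference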)
Sequence of Cell division control protein 42 homolog (Homo sapiens) (P60953 whole entry, looked up): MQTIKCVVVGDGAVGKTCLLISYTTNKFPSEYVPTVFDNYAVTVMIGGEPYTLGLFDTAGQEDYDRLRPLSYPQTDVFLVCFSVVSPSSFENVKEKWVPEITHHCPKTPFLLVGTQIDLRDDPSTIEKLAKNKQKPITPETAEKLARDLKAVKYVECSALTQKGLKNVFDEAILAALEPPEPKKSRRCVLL

[2] = target: Cell division control protein 42 homolog (Homo sapiens) (UniProt P60953); test: inhibition of fluorescent GTP binding to wildtype Cdc42 – biochemical, multiplex bead flow cytometry, Bodipy-FL-GTP, dose response (AID 1334); settings: bead-based flow cytometry, Bodipy-FL-GTP binding to GST-Cdc42; at 100 µM (top of the series) unless noted
[3] = target: GTPase HRas (Homo sapiens) (UniProt P01112); test: Ras wt fluorescent GTP loading blockade – biochemical, wildtype, multiplex bead flow cytometry, dose response (AID 1335;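 active means fitted half-maximal concentration within 10 nM to 100 µM, steepness 0.5 to 2, significant signal drop, low assay interference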); settings: bead-based flow cytometry, Bodipy-GTP binding to GST-Ras; at 100 µM (top of the series) unless noted
Sequence of GTPase HRas (Homo sapiens) (P01112 whole entry, looked up): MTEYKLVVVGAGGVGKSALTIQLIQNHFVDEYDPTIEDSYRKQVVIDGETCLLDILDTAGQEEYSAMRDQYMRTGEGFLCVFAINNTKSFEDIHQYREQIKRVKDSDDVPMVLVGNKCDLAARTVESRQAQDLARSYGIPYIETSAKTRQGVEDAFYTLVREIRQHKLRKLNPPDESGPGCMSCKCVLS

[4] = system: Ras-related protein Rab-7a (dog), GTP binding; test: blockers of fluorescent GTP binding to Rab7 – biochemical, wildtype, multiplex bead flow cytometry, dose response (AID 1336; call rule not given here)
[5] = target: Ras-related C3 botulinum toxin substrate 1 (Homo sapiens) (UniProt P63000); test: inhibition of wildtype Rac1 nucleotide loading – biochemical, multiplex bead flow cytometry, dose response (AID 1340;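 active means dose curve with midpoint inside tested range, moderate steepness, plateau gap beyond fit error, low compound glow and bead-link interference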); settings: GST-Rac1 beads, Bodipy-FL-GTP binding; at 100 µM (top of the series) unless noted
[6] = target: GTPase HRas (Homo sapiens) (UniProt P01112); test: blockade of GTP loading onto mutant Ras – biochemical, activated mutant, multiplex bead flow cytometry, dose response (AID 1341;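 active means dose-response curve with midpoint inside the tested range, moderate steepness, significant amplitude and little compound fluorescence or bead-attachment interference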;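 further: GST-tagged constitutively activated Ras mutant immobilized on beads and multiplexed with other GTPases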)

Structure (SMILES) | outcome [1] | fluorescence, percent of control (lower = inhibition) [2] | GTP binding, percent of control [3] | outcome [4] | GTP binding signal, raw median fluorescence (lower = inhibition) (MCF (arbitrary fluorescence units)) [5] | outcome [6]
CC(=O)Oc1cccc(C#CC(=O)c2ccc([N+](=O)[O-])cc2)c1 | inactive | 35.4% | 173% | inactive | 95.5 | inactive
COc1ccc2cc(C)c3nnc(SCc4cccnc4)n3c2c1 | inactive | 32.1% | 76.7% | inactive | 221 | inactive
CCN1C(=O)C(CC(=O)Nc2ccc(F)cc2)N(CCc2ccc(OC)cc2)C1=S (stereo not given) | inactive | 33.8% | 78.6% | inactive | 239 | inactive
O=C(O)c1cc([N+](=O)[O-])ccc1NCc1ccccc1Cl | inactive | 96.9% | 112% | inactive | 84.1 | inactive
O=C(O)c1ccc(COc2ccc(F)cc2)o1 | inactive | 61.2% | 87.5% | inactive | 35 | inactive
Cc1ccn2c(NCc3ccc4c(c3)OCO4)c(-c3ccc(O)cc3)nc2c1 | inactive | 60.4% | 75% | inactive | 0 | inactive
O=C(O)c1cccc(NCc2ccccc2)c1 | inactive | 65.9% | 86.9% | inactive | 38.8 | inactive
Nc1c(S(=O)(=O)c2ccccc2)c2nc3ccccc3nc2n1C1CC1 | inactive | 33.3% | 80% | inactive | 196 | inactive
COc1ccc(C(=O)NC(=S)N2CC(C)OC(C)C2)cc1 (stereo not given) | inactive | 54.3% | 68.1% | inactive | 216 | inactive
COc1ccc2c3c(cccc13)C(=O)N(O)C2=O | inactive | 30.1% | 69.8% | inactive | 145 | inactive
Cc1ccc(/C=C2\SC(=S)N(C(Cc3ccccc3)C(=O)O)C2=O)cc1 (stereo not given) | inactive | 28.1% | 81.2% | inactive | 212 | inactive
Nc1nc(CN2CCN(c3ccccc3F)CC2)nc(N2CCCc3ccccc32)n1 | inactive | 28.5% | 69.6% | inactive | 210 | inactive
O=C(O)c1cccc(Oc2ccc([N+](=O)[O-])cc2)c1 | inactive | 62.7% | 61.7% | inactive | 0 | inactive
O=C(CNC(=O)c1ccco1)OCN1C(=O)c2ccccc2C1=O | inactive | 52% | 66.1% | inactive | 220 | inactive
NC(=S)N=Nc1c(O)[nH]c2cc(F)c(F)cc12 | inactive | 29.7% | 63.2% | inactive | 155 | inactive
COc1ccc(C(=O)O)c(OCc2ccccc2C)c1 | inactive | 62.5% | 208% | inactive | 57.3 | inactive
COC(=O)CSc1nc2cc(Cl)ccc2c(=O)n1C1CCCC1 | inactive | 98% | 180% | inactive | 186 | inactive
CCOc1cc(/C=C(/C#N)c2nc3ccccc3[nH]2)ccc1OCc1ccc(C(=O)O)o1 | inactive | 56.8% | 84.9% | inactive | 103 | inactive
COCCNc1nnnc2c1sc1nc(N3CCOCC3)c3c(c12)CCCC3 | inactive | 29.6% | 64.1% | inactive | 137 | inactive
COc1cc2[nH]c(=S)nc(NCc3ccccn3)c2cc1OC | inactive | 31.9% | 71.7% | inactive | 176 | inactive

Structure (SMILES) | outcome [1] | fluorescence, percent of control (lower = inhibition) [2] | GTP binding, percent of control [3] | outcome [4] | GTP binding signal, raw median fluorescence (lower = inhibition) (MCF (arbitrary fluorescence units)) [5] | outcome [6]
O=C(Oc1c(Br)cc(C(=S)N2CCOCC2)cc1Br)c1ccc(Cl)cc1 | inactive | 29.7% | 85% | inactive | 217 | inactive
Cn1c(SCCOc2ccccc2F)nc2ccccc2c1=O | inactive | 29.1% | 71.9% | inactive | 158 | inactive
COc1cccc(CNCc2sc(C(=O)O)cc2C)c1 | inactive | 62.1% | 87.2% | inactive | 33.8 | inactive
Cc1nn(Cc2ccccc2)c(C)c1NC(=O)CSc1nc2c(c(C(F)(F)F)n1)CCc1ccccc1-2 | inactive | 33.3% | 73.5% | inactive | 175 | inactive
Cc1ccc(C)c(NC(=S)NNC(=O)c2cc3c(s2)CCC(C)C3)c1 (stereo not given) | inactive | 49.9% | 67.1% | inactive | 176 | inactive
CCOC(=O)c1c2c3c(cccc3[nH]c1=O)C(=O)c1ccccc1-2 | inactive | 35.5% | 77.9% | inactive | 176 | inactive
O=C(CSc1ccccc1)Nc1ccc(C(=O)Nc2cccc(O)c2)cc1 | inactive | 33.6% | 77.9% | inactive | 193 | inactive
O=C(O)c1cc(-c2ccc(/C=C3\NC(=O)N(c4ccc(Cl)cc4)C3=O)o2)ccc1Cl | inactive | 25.6% | 66.3% | inactive | 160 | inactive
CCN=C1S/C(=C\c2ccc(OC)c(OCC)c2)C(=O)N1CC | inactive | 50.8% | 60.4% | inactive | 213 | inactive
COc1ccc(CCNC(=O)C2CCCN2C(=O)NC2CCCCC2)cc1OC (stereo not given) | inactive | 50.7% | 180% | inactive | 184 | inactive
Cc1ccc(C(=O)Nn2c(O)c(C=C3N=c4ccccc4=N3)sc2=S)cc1 | inactive | 47.7% | 50.4% | inactive | 129 | inactive
COc1ccc(OCCN2C(=O)c3ccccc3C2=O)cc1 | inactive | 35.6% | 81.5% | inactive | 240 | inactive
Cc1ccc(CSc2nc3[nH]ncc3c(=O)[nH]2)cc1 | inactive | 37.4% | 80.6% | inactive | 173 | inactive
Cc1cccc(C)c1NC(=O)CSc1ccc([N+](=O)[O-])cn1 | inactive | 85.9% | 97.1% | inactive | 246 | inactive
COC(=O)c1cc(NC(=O)c2cccc(Cl)c2)c(=O)oc1/C=C/Nc1cc(C)cc(C)c1 | inactive | 193% | 237% | inactive | 563 | inactive
CCOC(=O)Cn1c(=O)c2c(nc(N3CCCCC3)n2C)n(C)c1=O | inactive | 52.2% | 63.3% | inactive | 168 | inactive
OCC(CO)(CO)NCc1ccc(-c2ccccc2)cc1 | inactive | 49.9% | 65.6% | inactive | 214 | inactive
CCCCCCCCSc1nnc2[nH]c(=O)cc(N)n12 | inactive | 33.4% | 79.8% | inactive | 241 | inactive
Nc1nn2c(-c3ccccc3)cc(=O)[nH]c2c1N=Nc1ccc(Br)cc1 | inactive | 27.4% | 78.1% | inactive | 197 | inactive
O=C1Nc2ccc(Br)cc2C12NNc1ccccc1O2 (stereo not given) | inactive | 33% | 77.8% | inactive | 182 | inactive

Structure (SMILES) | outcome [1] | fluorescence, percent of control (lower = inhibition) [2] | GTP binding, percent of control [3] | outcome [4] | GTP binding signal, raw median fluorescence (lower = inhibition) (MCF (arbitrary fluorescence units)) [5] | outcome [6]
CC(C)N(C(=O)Cn1cnc2cc([N+](=O)[O-])ccc2c1=O)C(C)C | inactive | 34.2% | 76.5% | inactive | 156 | inactive
CN(C)c1ccc([C@@H]2[C@@H]([N+](=O)[O-])[C@H]3C=Cc4ccccc4N3[C@H]2C(=O)c2ccc(Cl)cc2)cc1 | inactive | 46.5% | 60.6% | inactive | 169 | inactive
COCCN(C(=S)Nc1cc(C)ccc1C)C(C)c1cccnc1 (stereo not given) | inactive | 52.6% | 63.7% | inactive | 212 | inactive
O=C(CSc1ccc2nnc(-c3ccncc3)n2n1)Nc1nccs1 | inactive | 30.7% | 69.4% | inactive | 174 | inactive
COC(=O)c1cccnc1SCc1ccccc1 | inactive | 46% | 61.1% | inactive | 184 | inactive
O=C(O)c1cc([N+](=O)[O-])ccc1NCc1ccccc1 | inactive | 121% | 149% | inactive | 105 | inactive
O=[N+]([O-])c1cc(-c2ncccn2)c([N+](=O)[O-])s1 | inactive | 16.9% | 70.3% | inactive | 292 | inactive
Cn1c(=O)cc(N2CCOCC2)[nH]c1=O | inactive | 37.4% | 84.8% | inactive | 262 | inactive
COc1ccc(C(=O)N[C@H](C(=O)OCc2cc(=O)oc3cc(C)ccc23)C(C)C)cc1 | inactive | 50.4% | 63.8% | inactive | 202 | inactive
CCOc1cc(/C=N/NC(=O)c2cc(-c3cccnc3)nc3ccccc23)ccc1O | inactive | 33.8% | 80.2% | inactive | 188 | inactive
Cc1cc(C)n(C(=O)CNC(=O)c2ccc3c(c2)OCCO3)n1 | inactive | 53.2% | 61.7% | inactive | 200 | inactive
COc1ccc(/C=N/NC(=O)c2ccncc2)cc1Cn1nc([N+](=O)[O-])c(Br)c1C | inactive | 38.6% | 75.7% | inactive | 144 | inactive
CCC(OC(=O)c1cc2sccc2n1C)C(=O)NCc1ccco1 (stereo not given) | inactive | 54.2% | 63% | inactive | 212 | inactive
O=C(O)CCCCCNS(=O)(=O)c1cccc2c1C(=O)c1ccccc1C2=O | inactive | 32.5% | 45.9% | inactive | 0 | inactive
COc1cccc(OCc2ccccc2Br)c1C(=O)O | inactive | 51.9% | 206% | inactive | 46.4 | inactive
Cc1cccc(CNc2ncccc2C(=O)O)c1 | inactive | 61.9% | 224% | inactive | 57 | inactive
Cc1ccc(Nc2nc(-c3c(C)nc4ncccn34)cs2)cc1 | inactive | 29.8% | 43.7% | inactive | 103 | inactive
NC(=O)c1cc2nc(-c3ccco3)cc(C(F)(F)F)n2n1 | inactive | 29.6% | 40.3% | inactive | 91.8 | inactive
Cc1c(NC(=O)CCN2C(=O)c3ccccc3C2=O)c(=O)n(-c2ccccc2)n1C | inactive | 42.1% | 90.3% | inactive | 322 | inactive
CC(=O)c1ccc(N2CCN(C(=O)c3ccc4c(=O)n(-c5ccccc5)c(=O)[nH]c4c3)CC2)cc1 | inactive | 35.7% | 84.8% | inactive | 304 | inactive
